# Reference: PubChem BioAssay (Tox21)
# Where “and” joins values, the source holds several entries; their conditions need not be identical. Equal entries are not always repeated. Results filed as inconclusive are left out. A call without a number means that no potency is given here. Calls of active or inactive are those of the source. Calls follow the shape of the dose curve; as a rule, active = well fitted curve in the direction sought with a large enough effect in the repeat runs; inconclusive = weak or mixed curves; inactive = no such curve, though single readings can be large; an effect the other way counts as inactive or inconclusive.
# Experiments:
# [1] = A CellTox Green Cytotoxicity Assay to monitor cytotoxicity in HepG2 cells - 0 hour (AID 1224882); also: nearly all actives have a fitted effect of over 35% in size
# Method in brief: (§1)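 Real-time cytotoxicity: fluorescence of a cell-impermeant cyanine dye binding DNA of dead HepG2 cells, measured repeatedly (0–40 h) during compound exposure at 37 C. Cells seeded 600/well with reagent, dosed after 5 h.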
# [2] = A CellTox Green Cytotoxicity Assay to monitor cytotoxicity in HepG2 cells - 32 hour (AID 1224883); also: nearly all actives have a fitted effect of over 50% in size; also: potency is read from the fitted curve at half-maximal effect
# Method in brief: as §1
# [3] = qHTS RealTime-Glo MT Cell Viability Assay in HepG2 cells - 16 hour (AID 1224885); also: nearly all actives have a fitted effect of over 50% in size; also: potency is read from the fitted curve at half-maximal effect
# Method in brief: (§2)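 Real-time, nonlytic viability: 600 HepG2 cells/well mixed with NanoLuc enzyme plus prosubstrate; 5 h settle, compound (DMSO) added by pintool; luminescence monitored over 40 h at 37 C.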
# [4] = qHTS RealTime-Glo MT Cell Viability Assay in HEK293 cells - 24 hour (AID 1224886); also: nearly all actives have a fitted effect of over 50% in size; also: potency is read from the fitted curve at half-maximal effect
# Method in brief: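 Cells + reagent dispensed (600 cells/well, HEK293) → 5 h at 37 C/5% CO2 → 23 nL compound in DMSO pinned → 40 h at 37 C → luminescence read at 0, 8, 16, 24, 32, 40 h.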
# [5] = qHTS RealTime-Glo MT Cell Viability Assay in HEK293 cells - 8 hour (AID 1224887); also: nearly all actives have a fitted effect of over 50% in size; also: potency is read from the fitted curve at half-maximal effect
# Method in brief: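 Luminescence, which tracks viable cell number through reduction of the prosubstrate to a NanoLuc substrate, was read over continuous 37 C culture. Cells (600/well) were premixed with reagent and rested 5 h before 23 nL of compound in DMSO was pinned.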
# [6] = qHTS RealTime-Glo MT Cell Viability Assay in HepG2 cells - 0 hour (AID 1224889); also: nearly all actives have a fitted effect of over 50% in size
# Method in brief: as §2
# [7] = A CellTox Green Cytotoxicity Assay to monitor cytotoxicity in HepG2 cells - 8 hour (AID 1224890); also: nearly all actives have a fitted effect of over 45% in size; also: potency is read from the fitted curve at half-maximal effect
# Method in brief: as §1
# [8] = qHTS assay to identify small molecule antagonists of the estrogen receptor alpha (ER-alpha) signaling pathway using the BG1 cell line in the presence of 0.1 nM 17-beta-estradiol - cell viability counter screen (AID 1259241); also: nearly all actives have a fitted effect of over 40% in size; also: potency is read from the fitted curve at half-maximal effect
# Method in brief: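 Estradiol-stimulated (0.1 nM) VM7Luc4E2 cells exposed to compounds 22 hr; viability measured by fluorescence of cleaved CellTiter-Fluor substrate after 30 min.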
# [9] = A CellTox Green Cytotoxicity Assay to monitor cytotoxicity in HEK293 cells - 16 hour (AID 1224888); also: nearly all actives have a fitted effect of over 35% in size; also: potency is read from the fitted curve at half-maximal effect
# Method in brief: (§3)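 Fluorescence from a DNA-binding dye excluded by viable cells was measured repeatedly in the same HEK293 wells (600 cells/well) during continuous compound exposure at 37 C. Each assay gives one read point: 0, 8, 16, 24, 32 or 40 h.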
# [10] = A CellTox Green Cytotoxicity Assay to monitor cytotoxicity in HEK293 cells - 8 hour (AID 1224884); also: nearly all actives have a fitted effect of over 35% in size; also: potency is read from the fitted curve at half-maximal effect
# Method in brief: as §3
SMILES,Potency [1],Potency [2],Potency [3],Potency [4],Potency [5],Potency [6],Potency [7],Potency [8],Potency [9],Potency [10]
CCCCCCCCCCBr,inactive,inactive,inactive,inactive,inactive,inactive,inactive,inactive,,
CNC(C)Cc1ccc2c(c1)OCO2 (stereo unspecified),inactive,inactive,inactive,inactive,inactive,inactive,inactive,,,
CN(CCCC(=O)c1cccnc1)N=O,inactive,inactive,inactive,inactive,inactive,inactive,inactive,inactive,inactive,
CCS(=O)(=O)c1cccnc1S(=O)(=O)NC(=O)Nc1nc(OC)cc(OC)n1,inactive,inactive,inactive,inactive,,inactive,,inactive,inactive,
CC(=O)c1ccc(-c2ccccc2)cc1,inactive,inactive,,inactive,inactive,inactive,inactive,inactive,inactive,
ClCc1ccc(Cl)cc1Cl,inactive,inactive,inactive,inactive,inactive,inactive,inactive,inactive,,
COc1ccc([N+](=O)[O-])cc1O,inactive,inactive,,inactive,inactive,inactive,inactive,inactive,,
CCCCCCCCCCCCCCC(Br)C(=O)O (stereo unspecified),inactive,17.4 µM (active),inactive,inactive,,inactive,inactive,,inactive,
C[C@H]1CC[C@@H]2[C@@H](C)[C@H]3[C@H](C[C@H]4[C@@H]5CC=C6CC(O[C@@H]7O[C@H](CO)[C@H](O)[C@H](O[C@@H]8O[C@H](CO)[C@@H](O)[C@H](O)[C@H]8O)[C@H]7O[C@H]7O[C@@H](C)[C@H](O)[C@@H](O)[C@H]7O)CC[C@]6(C)[C@H]5CC[C@]34C)N2C1 (stereo partly specified),inactive,22.6 µM (active),50.6 µM (active),12.7 µM (active),8.99 µM (active),inactive,25.3 µM (active),inactive,,
COc1ccc(/C(=C/C(=O)N2CCOCC2)c2ccc(Cl)cc2)cc1OC,inactive,inactive,inactive,,,,inactive,,,
CCCCN(CCCC)C(=S)[S-].CCCCN(CCCC)C(=S)[S-].[Zn+2],inactive,21.9 µM (active),34.7 µM (active),11 µM (active),15.5 µM (active),inactive,inactive,17.2 µM (active),inactive,
COP(=S)(OC)Oc1cc(Cl)c(Br)cc1Cl,inactive,inactive,inactive,inactive,inactive,,inactive,inactive,inactive,
CN(C)C1CSSSC1,inactive,inactive,inactive,inactive,,inactive,inactive,inactive,inactive,
COC[C@H](C)N(C(=O)CCl)c1c(C)csc1C,inactive,inactive,,inactive,inactive,inactive,inactive,inactive,inactive,
N#CCCSCCC#N,inactive,inactive,inactive,inactive,inactive,inactive,inactive,inactive,,
Oc1c(Cl)c(Cl)cc(Cl)c1Cl,inactive,inactive,inactive,47.6 µM (active),,inactive,inactive,inactive,,
CC(Cc1ccc(C(C)(C)C)cc1)CN1C[C@@H](C)O[C@@H](C)C1 (stereo partly specified),inactive,49 µM (active),inactive,,,inactive,,inactive,,
CC(C)C1CCC(Cc2ccc(Cl)cc2)C1(O)Cn1cncn1 (stereo unspecified),inactive,43.2 µM (active),34.3 µM (active),12.2 µM (active),,inactive,54.4 µM (active),inactive,inactive,
N#CCCC(Br)(C#N)CBr (stereo unspecified),inactive,30.9 µM (active),38.9 µM (active),24.5 µM (active),49 µM (active),inactive,54.9 µM (active),inactive,54.9 µM (active),
N#C/C=C/c1ccccc1,inactive,inactive,,inactive,inactive,inactive,inactive,inactive,inactive,
O=[N+]([O-])c1cc([N+](=O)[O-])c2ccccc2c1,inactive,inactive,,inactive,,,,,,
Oc1ccc2ccc3cccc4ccc1c2c34,inactive,54.9 µM (active),49 µM (active),15.5 µM (active),13.8 µM (active),inactive,,inactive,,
CCOC(=O)c1ccccc1S(=O)(=O)NC(=O)Nc1nc(Cl)cc(OC)n1,inactive,inactive,inactive,,,inactive,inactive,inactive,,
CC1(C)CN=C(NN=C(/C=C/c2ccc(C(F)(F)F)cc2)/C=C/c2ccc(C(F)(F)F)cc2)NC1,inactive,17.4 µM (active),19.5 µM (active),43.6 µM (active),,inactive,34.7 µM (active),,,

SMILES,Potency [1],Potency [2],Potency [3],Potency [4],Potency [5],Potency [6],Potency [7],Potency [8],Potency [9],Potency [10]
ClC1=C(Cl)[C@]2(Cl)[C@@H]3[C@@H](Cl)[C@H](Cl)C[C@@H]3[C@@]1(Cl)C2(Cl)Cl,inactive,inactive,inactive,inactive,inactive,inactive,,inactive,,
Nc1ccc(Cl)cc1C(=O)c1ccccc1,inactive,inactive,inactive,,,inactive,inactive,inactive,,
N#Cc1ccccc1N,inactive,inactive,inactive,inactive,,inactive,inactive,inactive,inactive,
CCOP(=S)(OCC)SCS(=O)(=O)C(C)(C)C,inactive,inactive,inactive,inactive,,,inactive,inactive,inactive,
C=CCOC(N)=O,inactive,inactive,,inactive,inactive,inactive,inactive,inactive,inactive,
O=C1c2ccccc2C(=O)C1C(=O)C(c1ccccc1)c1ccc(Cl)cc1 (stereo unspecified),inactive,54.9 µM (active),inactive,inactive,inactive,,49 µM (active),,,
Cc1cc(C)cc(OP(=O)(Oc2cc(C)cc(C)c2)Oc2cc(C)cc(C)c2)c1,inactive,inactive,inactive,inactive,,inactive,inactive,inactive,inactive,
Oc1cc(Cl)c(Cl)c(Cl)c1,inactive,,inactive,,inactive,,inactive,inactive,inactive,inactive
ClC1=C(Cl)C2(Cl)C3C(Cl)C(Cl)CC3C1(Cl)C2(Cl)Cl (stereo unspecified),inactive,,,48.8 µM (active),48.8 µM (active) and 49 µM (active),inactive,,inactive,,54.8 µM (active)
CC(C)(C)c1cc([N+](=O)[O-])cc(C(C)(C)C)c1O,inactive,,,,,inactive,inactive,,,inactive
BrC(Br)C(Br)(Br)Br,inactive,,inactive,24.7 µM (active),,inactive,inactive,inactive,,inactive
Cc1cc(C(C)(C)c2cc(C)c(O)c(C)c2)cc(C)c1O,inactive,,,21.2 µM (active),,inactive,inactive,inactive,inactive,inactive
CC(=O)OC1(c2ccccc2)CCN(CCc2ccccc2)CC1,inactive,,inactive,28.2 µM (active),,inactive,inactive,,,inactive
CCCCOCN(C(=O)CCl)c1c(CC)cccc1CC,inactive,,,inactive,inactive,inactive,inactive,inactive,inactive,inactive
Cc1cc(N=Nc2ccccc2C)ccc1N,inactive,,,21.9 µM (active) and 19.5 µM (active),21.9 µM (active) and 19.5 µM (active),inactive,inactive,,inactive,inactive
Nc1ccccc1C(=O)Oc1ccc2ccccc2c1,inactive,,inactive,,,inactive,inactive,,,inactive
Oc1ccc(C2(c3ccc(O)cc3)CCCCC2)cc1,inactive,,inactive,,,inactive,inactive,,,
CC(=O)O[C@H]1CC[C@@]2(C)C(=CC[C@@H]3[C@@H]2CC[C@]2(C)C(=O)CC[C@@H]32)C1,inactive,inactive,,54.9 µM (active),,inactive,inactive,inactive,inactive,
CCN(CC)c1c([N+](=O)[O-])cc(C(F)(F)F)c(N)c1[N+](=O)[O-],inactive,,,17.4 µM (active),6.92 µM (active),inactive,,inactive,inactive,inactive
CCCN(CCC)CCc1c[nH]c2ccccc12,inactive,,,inactive,inactive,inactive,inactive,,inactive,inactive
Clc1ccc(-c2ccccc2)cc1,,inactive,inactive,inactive,inactive,inactive,inactive,inactive,inactive,inactive
O=[N+]([O-])c1c2ccccc2cc2ccccc12,inactive,,inactive,inactive,inactive,inactive,inactive,inactive,5.43 µM (active),inactive
ClCc1ccccc1CCl,inactive,,inactive,,,inactive,,inactive,inactive,
C[C@H]1O[C@@H](O[C@H]2[C@@H](O)C[C@H](O[C@H]3[C@@H](O)C[C@H](O[C@H]4CC[C@@]5(C)[C@H](CC[C@@H]6[C@@H]5CC[C@]5(C)[C@@H](C7=CC(=O)OC7)CC[C@]65O)C4)O[C@@H]3C)O[C@@H]2C)C[C@H](O)[C@@H]1O,,inactive,inactive,34.9 nM (active) and 84.9 nM (active),inactive,inactive,inactive,,inactive,inactive
